Experimental data from PubChem BioAssay (NCI).
Compounds without any hit were thinned out: in the full panel of roughly 83,000, 20% have a hit.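 Values shown are percent growth following 48 h exposure of cells in 96-well plates to a single concentration of compound; below 10 was considered active.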 Values without a mark were called inactive. The source made the active and inactive calls.

Assays:
Assay in all cases: NCI-60 one-dose screen, 48 h (100 = growth as untreated, 0 = no growth, -100 = all killed)
Settings in all cases: 10 µM unless noted
[1] = system: SK-MEL-2 melanoma
[2] = system: EKVX NSCLC
[3] = system: SN12C renal
[4] = system: UO-31 renal
[5] = system: TK-10 renal
[6] = system: ACHN renal
[7] = system: CAKI-1 renal
[8] = system: A498 renal
[9] = system: MOLT-4 leukemia
[10] = system: SR leukemia
[11] = system: RPMI-8226 leukemia
[12] = system: OVCAR-8 ovarian
[13] = system: OVCAR-5 ovarian
[14] = system: OVCAR-4 ovarian
[15] = system: SK-OV-3 ovarian
[16] = system: IGROV1 ovarian
[17] = system: OVCAR-3 ovarian
[18] = system: HS 578T breast
[19] = system: NCI/ADR-RES ovarian
[20] = system: CCRF-CEM leukemia

| Structure (SMILES) | growth [1] | growth [2] | growth [3] | growth [4] | growth [5] | growth [6] | growth [7] | growth [8] | growth [9] | growth [10] | growth [11] | growth [12] | growth [13] | growth [14] | growth [15] | growth [16] | growth [17] | growth [18] | growth [19] | growth [20] |
| --- | --- | --- | --- | --- | --- | --- | --- | --- | --- | --- | --- | --- | --- | --- | --- | --- | --- | --- | --- | --- |
| Cn1cc(-c2cc(N)n3nc(-c4cn(C)c5ccccc45)cc3n2)c2cc(Cl)ccc21 | -87.4% (active) | -31% (active) | -53.9% (active) | -88.5% (active) | -42.9% (active) | -28.2% (active) | -82.5% (active) | -24.8% (active) | -6.02% (active) | 4.5% (active) | -8.66% (active) | -91% (active) | -13.9% (active) | -34.5% (active) | 72.1% | -4.76% (active) | -44.6% (active) | -11.1% (active) | -11.5% (active) |  |
| COc1ccc(C(=O)/C=C/c2ccccc2Br)cc1S(N)(=O)=O | 81.2% | -80.2% (active) | -25.6% (active) | -65.2% (active) | 3.43% (active) | -97% (active) | 11.8% | 93.3% |  |  | -9.4% (active) | -64.5% (active) | -6.5% (active) | 35.2% | 69.8% | 38.5% | -56.5% (active) | 47% | 16.1% | 6.96% (active) |
| CN1CCN(c2ccc(C(=O)/C=C/c3cc(C(F)(F)F)cc(C(F)(F)F)c3)cc2)CC1 | -86.2% (active) | -73.2% (active) | -79.8% (active) | -92.5% (active) | -88.7% (active) | -99.2% (active) | -73.7% (active) | -70% (active) |  |  | -19.4% (active) | -93.4% (active) | -95.8% (active) | -23.8% (active) | -89.5% (active) | -36.6% (active) | -54.4% (active) | 26.9% | -39.3% (active) | 5.57% (active) |
| COc1ccc(C(=O)/C=C/c2ccccc2Cl)cc1S(N)(=O)=O | 108% | 97.3% | 97.2% | 84.9% | 97.6% | 101% | 102% | 119% |  |  | 120% | 110% | 99.3% | 118% | 110% | 101% | 90.7% | 107% | 104% | 111% |
| COC(=O)C[C@](O)(CCCC(C)(C)O)C(=O)O[C@H]1C(OC)=C[C@@]23CCCN2CCc2cc4c(cc2[C@@H]13)OCO4 | -40% (active) | -4.85% (active) | -11.3% (active) | 30.6% | -12.6% (active) | 2.95% (active) | 3.41% (active) | -18.6% (active) | -6.36% (active) | -25% (active) | -18.1% (active) | -34.8% (active) | -14.5% (active) | -13.9% (active) | 2% (active) | -15.7% (active) | -28.5% (active) | -26% (active) | 96.3% |  |
| CC1CN(c2oc(-c3ccc([N+](=O)[O-])cc3)nc2C#N)CC(C)O1 (configuration not stated) | 103% | 95.2% | 91.5% | 81.7% | 109% | 108% | 98.2% | 97.2% | 99.8% | 83.3% | 101% | 103% | 107% | 102% | 110% | 103% | 110% | 94.4% | 95.4% |  |
| COc1ccc(C(=O)/C=C/c2cccc3ccccc23)cc1S(N)(=O)=O | 45.8% | -6.08% (active) | 6.92% (active) | -68.9% (active) | 22.6% | -27.1% (active) | 13.9% | 107% |  |  | -10.6% (active) | -13.6% (active) | 1.13% (active) | 43.5% | 44.7% | 38.7% | -50.7% (active) | 55.2% | 15.1% | 4.74% (active) |
| COc1ccc(C(=O)/C=C/c2c(F)cccc2Cl)cc1S(N)(=O)=O | 25.1% | 8.71% (active) | 12.8% | 0.59% (active) | 27.4% | -13.8% (active) | 16.4% | 74% |  |  | -10.1% (active) | 3.5% (active) | 25% | 42.9% | 27% | 21.6% | -63.4% (active) | 27% | 12.2% | 6.01% (active) |
| O=C(C1=CNC(=S)NC1c1ccc(O)cc1)c1cc2ccccc2oc1=O (configuration not stated) | 101% | 107% | 99.3% | 72.4% | 130% | 108% | 87.6% | 139% | 94.1% | 75.5% | 88.7% | 100% | 109% | 96.1% | 93.2% | 108% | 101% | 97.8% | 106% |  |
| NS(=O)(=O)c1ccc(-n2cc(-c3cccc(NC(=O)c4cc(N5CCOCC5)cc(C(F)(F)F)c4)c3)nn2)cc1 | 61.9% | 70.5% | 35.1% | 80.3% | 86.3% | 80.4% | 57% | 104% |  |  | 98.8% | 5.31% (active) | 108% | 48.3% | 31.2% | 72.9% | 69% | 47.9% | 98.5% | 93.9% |
| O=C(COc1ccc(NC(=O)Nc2ccc(Cl)c(Cl)c2)cc1)N=Nc1c(O)[nH]c2ccccc12 | -41.9% (active) | 18.6% | -32% (active) | 87.5% | 30.5% | 36.9% | 15.6% | -53.6% (active) | 1.27% (active) | 2.4% (active) | 2.89% (active) | -43.2% (active) | -8.84% (active) | -5.31% (active) | -49.9% (active) | -49% (active) | -78.1% (active) | -9.24% (active) | 80.8% |  |
| O=C(COc1ccc(NC(=O)Nc2ccc(Cl)c(Cl)c2)cc1)N=Nc1c(O)[nH]c2ccc([N+](=O)[O-])cc12 | 48.7% | 85.6% | 52.6% | 85.3% | 113% | 77.8% | 72% | 98.2% | 28% | 25.5% | 55.4% | 78.1% | 74.4% | 75.2% | 95.2% | 74.4% | 56.8% | 57.4% | 100% |  |
| O=C1/C(=C/C2=Cc3ccccc3OC2)SC(=S)N1c1ccccc1F | 107% | 98.8% | 103% | 82.6% | 105% | 107% | 99.1% | 122% | 95.2% | 91% | 85.7% | 110% | 108% | 107% | 95.3% | 103% | 109% | 105% | 109% |  |
| Nc1cccc(SCc2cc3ccccc3[nH]c2=O)c1 | 56.4% | 43.4% |  | 39.1% | 64.3% | 17.6% | 34.2% | 69.7% | 36.1% | 36.5% | 33.1% | 56.7% | 63.6% | 44.1% | 80% | 72.9% | 65.2% | 78.2% | 67.8% | 33% |
| CC(=O)OC[C@@]1(C)C2CC[C@]3(C)C(CC=C4C5CC(C)(C)CC[C@]5(C(=O)Nc5ccc(C)cc5)CC[C@]43C)[C@@]2(C)C[C@@H](OC(C)=O)[C@@H]1OC(C)=O (some centres not stated) | 39.4% | 32.4% |  | 40.9% | 53.2% | 38.9% | 45.8% | 67.1% | 34.4% | 30.9% | 13.8% | 40.3% | 95.2% | 40.2% | 54.3% | 60.9% | 48.9% | 86% | 40.4% | 32.8% |
| CN(C)c1ccnc(CNCCSC2(c3ccc(C(F)(F)F)cc3)c3ccccc3CCc3ccccc32)c1 | -37.6% (active) | -25.3% (active) |  | 1.7% (active) | 0.0233% (active) | -12.1% (active) | -0.905% (active) | -4.68% (active) | -20.9% (active) | -50.9% (active) | -47.8% (active) | -87.3% (active) | -22.7% (active) | 13.9% | -17.4% (active) | -5.42% (active) | -36.5% (active) | -23.4% (active) | -73.9% (active) | -43.6% (active) |
| COc1ccc(-c2nc(SC(C)C)nc(NCCc3c[nH]c4ccccc34)c2C#N)cc1 | 74.6% | 30.4% |  | 40% | 90.6% | 48.9% | 43% | 65.9% | 18.1% | 2.63% (active) | 16.3% | 66.5% | 65.4% | 57.1% | 72% | 94.3% | 63.8% | 36.3% | 32.5% | 18.5% |
